Measurements from PubChem BioAssay (Tox21).
The source made the active and inactive calls. Calls follow the shape of the dose curve; as a rule, active = well fitted curve in the direction sought with a large enough effect in the repeat runs; inconclusive = weak or mixed curves; inactive = flat fitted curve, though single readings scatter.

test: qHTS assay to test for compound auto fluorescence at 590 nm (red) in HEK293 cell free culture (AID 720683); settings: cell-free medium autofluorescence, Ex540/Em590 red; series mostly up to 91.3 µM; fluorescence, % of fluorescent control: at the top concentration
Excerpt: U.S. Tox21 Program National Center for Advancing Translational Sciences [NCATS] NIH Chemical Genomics Center [NCGC] U.S. Environmental Protection Agency [EPA] National Institutes of Environmental Health Sciences [NIEHS] National Toxicology Program [NTP] U.S. Food and Drug Administration [FDA] Tox21 Assay Overview: Compound auto fluorescence often interferes with screening of the compound library against various biological targets and signaling pathways. Some of these compounds may have fluorophoric properties. Such properties may interfere with the assay outputs resulting in false positives and/or negatives. To decrease such complications and ensure the compound activities are relevant in terms of biological response, the Tox21 10K compound library was screened for auto fluorescence. From the fluorophores used as reporter signals in our screening assays, the auto fluorescence equivalencies of compounds against three fluorophores have been evaluated: Triamterene, Fluorescein and Rose Bengal sodium for blue, green and red fluorescence, respectively. The fluorescence intensities were measured using Excitation/Emission wavelengths at 405/460nm, 485/535nm and 540/590nm for blue, green and red labels, respectively. This assay includes the red fluorescence data.
Tox21 Assay Protocol Summary: 5 uL of culture medium (DMEM containing 10% FBS) per well was dispensed into black wall/clear bottom 1536-well plates using a Multidrop Combi Dispenser (ThermoFisher Scientific, Waltham, MA). After 23 nL compound or DMSO vehicle was transferred into assay plate by a pintool work station (Kalypsys, San Diego, CA), fluorescence intensities in the assay plates were measured by an Envision (PerkinElmer, Shelton, CT) plate reader using three labels for measuring blue, green and red fluorescence at […] 460, 535 and 590nm respectively.
% is scaled to controls: 0 for no effect and ±100 for the full control effect.

| Structure (SMILES) | fluorescence, % of fluorescent control | outcome |
| --- | --- | --- |
| CCC(C)(CCC(C)C)C(=O)O (stereo not given) | -0.232% (inactive) | – |
| O=C1CCCC(=O)O1 | -0.539% (inactive) | – |
| COCCOCCOCCOCCOCCO | -0.0386% (inactive) | – |
| O=C(O)c1ccc(Cl)cc1Cl | -0.0259% [at 95.7 µM] (inactive) | – |
| CN(C)C(=O)CNC(=O)Cc1ccccc1 | 0.332% [at 46 µM] (inactive) | – |
| C[C@H](CCC(=O)O)[C@H]1CC[C@H]2[C@@H]3C(=O)C[C@@H]4CC(=O)CC[C@]4(C)[C@H]3CC(=O)[C@]12C | 0.134% [at 46 µM] (inactive) | – |
| Oc1cn2c(n1)Nc1ccc(Cl)c(Cl)c1C2 | – | inactive |
| Cc1cc2cc3c(C)cc(=O)oc3c(C)c2o1 | 0.147% [at 18.6 µM] (inactive) | – |
| O=C(CS(=O)Cc1ccco1)NC/C=C\COc1cc(CN2CCCCC2)ccn1 (stereo not given) | -0.219% [at 46 µM] (inactive) | – |
| N[C@@H](CCC(=O)Nc1ccc([N+](=O)[O-])cc1)C(=O)O | -0.178% (inactive) | – |
| O=C(CCNNC(=O)c1ccncc1)NCc1ccccc1 | 0.161% [at 46 µM] (inactive) | – |
| C#CC(C)N(C)C(=O)Nc1ccc(Cl)cc1 (stereo not given) | -0.0624% (inactive) | – |
| ClCCCl | 0.242% (inactive) | – |
| CCOC(=O)c1ccc(OC(=O)CCCCCN=C(N)N)cc1 | 0.226% [at 18.6 µM] (inactive) | – |
| Cc1c(I)c(=O)n(-c2ccccc2)n1C | -0.145% [at 46 µM] (inactive) | – |
| CCCCCCCC/C=C\CCCCCCCC(=O)OCCCC | 0.213% [at 18.6 µM] (inactive) | – |
| OCCC(F)(F)C(F)(F)C(F)(F)C(F)(F)C(F)(F)C(F)(F)C(F)(F)C(F)(F)F | -0.0785% (inactive) | – |
| C=C(C)C(=O)OCc1ccccc1 | -0.246% (inactive) | – |
| C=Cc1ccccn1 | -0.239% (inactive) | – |
| O=C1O[C@@H]2[C@@H](O)[C@H](O)O[C@@H]2[C@H]1O | – | inactive |

| Structure (SMILES) | fluorescence, % of fluorescent control | outcome |
| --- | --- | --- |
| CN=C(NC#N)Nc1ccc(C2=NNC(=O)CC2C)cc1 (stereo not given) | -0.18% [at 46 µM] (inactive) | – |
| CC(=O)Nc1ccc(S(=O)(=O)Cl)cc1 | -0.232% (inactive) | – |
| Nc1nnc(-c2cccc(Cl)c2Cl)c(N)n1 | 0.215% [at 46 µM] (inactive) | – |
| Cc1ccccc1OCC(O)CO (stereo not given) | -0.597% [at 46 µM] (inactive) | – |
| CC(C)CC(=O)O | 0.168% (inactive) | – |
| CCCCOCCOC(=O)COc1nc(Cl)c(Cl)cc1Cl | 0.0182% (inactive) | – |
| N[C@@H](COP(=O)(O)O)C(=O)O | -0.652% [at 46 µM] (inactive) | – |
| O=C(O)c1cc(Cl)cc([N+](=O)[O-])c1Cl | 0.379% (inactive) | – |
| O=S(=O)(O)CCN1CCN(CCO)CC1 | -0.0149% (inactive) | – |
| CC(C)=O | – | inactive |
| Brc1ccc(-c2ccccc2)cc1 | 0.16% (inactive) | – |
| CCCCCCCCOS(=O)(=O)O | 0.0507% (inactive) | – |
| O=C1c2ccccc2C(=O)N1CCl | -0.198% (inactive) | – |
| CC(=O)c1sc(C)nc1C | 0.0473% (inactive) | – |
| C=CC(OCC)OCC | 0.227% (inactive) | – |
| NNc1nnc(NN)c2ccccc12 | 0.281% [at 46 µM] (inactive) | – |
| C=C(C)C(=O)OCCOP(=O)(O)OCCOC(=O)C(=C)C | -0.131% (inactive) | – |
| BrCCCCCBr | 0.0699% [at 95.7 µM] (inactive) | – |
| O=S(=O)(O)c1cc(O)c2ccc(Nc3ccccc3)cc2c1 | 0.0498% (inactive) | – |
| CCOc1cc(NC(C)=O)ccc1C(=O)OC | 0.0515% [at 46 µM] (inactive) | – |
